According to PubChem BioAssay (NCI):
The panel holds about 79,000 compounds, 15% with a hit somewhere; the sample as a whole holds those more often. Unmarked numbers belong to inactive results. Active and inactive are the calls of the source. No stated cut-off is given here; in the data, active means growth inhibition above about 70%; inactive means the rest.

Experiments:
[1] = NCI Yeast Anticancer Drug Screen. Data for the rad50 strain (AID 155);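 further: 0% = growth of vehicle-only cultures of the same strain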; conditions: S. cerevisiae rad50 strain growth inhibition, hits give high values
How it was run: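 Vehicle-treated cultures provide the reference for the growth inhibition reported for compound-exposed, repair-deficient yeast.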

[2] = NCI Yeast Anticancer Drug Screen. Data for the mec2-1 strain (AID 157); conditions: S. cerevisiae mec2-1 strain, hits give high values
How it was run: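 Cells of the genetically defined mec2-1 yeast strain are incubated with test compound. Inhibition of growth is calculated against vehicle-treated controls.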

[3] = NCI Yeast Anticancer Drug Screen. Data for the sgs1 mgt1 strain (AID 161);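 further: 0% = growth of cultures given vehicle only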; conditions: S. cerevisiae sgs1 mgt1 strain, hits give high values
How it was run: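 Mutant yeast exposed to compound; growth scored against vehicle-only wells.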

[4] = NCI Yeast Anticancer Drug Screen. Data for the cln2 rad14 strain (AID 165);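 further: 0% = growth equal to vehicle treated cultures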; conditions: S. cerevisiae cln2 rad14 strain, hits give high values
How it was run: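 The screen exposed genetically defined yeast (cln2 rad14) to test compounds and scored growth inhibition relative to vehicle-treated controls.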

[5] = NCI Yeast Anticancer Drug Screen. Data for the bub3 strain (AID 167); conditions: S. cerevisiae bub3 mutant strain, hits give high values
How it was run: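 Mutant yeast screening strain plus compound; vehicle-treated cultures serve as the 0% inhibition reference.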

[6] = NCI Yeast Anticancer Drug Screen. Data for the mlh1 rad18 strain (AID 175); conditions: S. cerevisiae mlh1 rad18 strain growth inhibition, hits give high values
How it was run: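 Compound-treated yeast growth, normalised to vehicle controls. Strain bears defined DNA repair mutations.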

[7] = at 5.0 µM (retest, dose inferred, filed as 0.5)
[8] = at 50.0 µM (retest, dose inferred, filed as 5.0)

| Structure (SMILES) | growth inhibition [1, 7] | growth inhibition [1, 8] | growth inhibition ([1]; at 50.0 µM) | growth inhibition [2, 7] | growth inhibition [2, 8] | growth inhibition ([2]; at 50.0 µM) | growth inhibition [3, 7] | growth inhibition [3, 8] | growth inhibition ([3]; at 50.0 µM) | growth inhibition [4, 7] | growth inhibition [4, 8] | growth inhibition ([4]; at 50.0 µM) | growth inhibition [5, 7] | growth inhibition [5, 8] | growth inhibition ([5]; at 50.0 µM) | growth inhibition [6, 7] | growth inhibition [6, 8] | growth inhibition ([6]; at 50.0 µM) |
| --- | --- | --- | --- | --- | --- | --- | --- | --- | --- | --- | --- | --- | --- | --- | --- | --- | --- | --- |
| CN(C)C(=O)Nc1ccc(Cc2ccc(NC(=O)N(C)C)cc2)cc1 | -6% | -32% | -3% | -29% | -32% | -13.2% | -13% | -8% | 27.6% | 5% | -4% | 3.65% | -19% | -20% | 7.95% | -33% | -56% | -0.15% |
| CCO/C=C1\N=C(C(O)(c2ccc(Cl)cc2)c2ccc(Cl)cc2)OC1=O | -1% | 3% | 48.7% | 1% | 16% | 16% | -2% | 1% | 18.8% | 1% | -1% | 44.5% | 13% | 8% | 43.1% | -1% | 10% | 34% |
| Nc1cc(F)c2c(c1F)C(=O)c1cc(F)ccc1-2 | 15% | 92% (active) | 93.3% (active) | 13% | 70% (active) | 27.3% | 2% | 84% (active) | 55.4% | 4% | 41% | 26.5% | 2% | 72% (active) | 17.8% | 5% | 78% (active) | 80.7% (active) |
| O=C1CSC(c2ccc([N+](=O)[O-])cc2)N1c1ccc(-c2ccc(-n3c(-c4ccccc4)nc4ccccc4c3=O)cc2)cc1 (configuration not stated) | -1% | 91% (active) | 85.2% (active) | 13% | 79% (active) | 84.4% (active) | 14% | 93% (active) | 94% (active) | 31% | 75% (active) | 72.5% (active) | -14% | 95% (active) | 95.2% (active) | 19% | 96% (active) | 94.8% (active) |
| CS(=O)(=O)OCCN(CCOS(C)(=O)=O)c1ccc(C=Nc2ccc3ccccc3c2)c(Cl)c1 | 5% | 22% | 10.4% | -203% | -3% | 23.1% | 3% | 14% | 34% | 11% | -9% | 35.4% | 0% | -9% | 5.85% | 7% | 34% | 66% |
| CC(=O)Nc1ccc(C#N)c2ccccc12 | 43% | 33% | 40.4% | 42% | 33% | 35.8% | 0% | 29% | 23.1% | 41% | 34% | 7.4% | 21% | 44% | 40.8% | 35% | 35% | 19.4% |
| CCCCCCCC/C=C\CCCCCCCC(=O)O (tested in a mixture with another compound) | 4% | 97% (active) | 96.2% (active) | -1% | 100% (active) | 99.3% (active) | 3% | 98% (active) | 89.7% (active) | 2% | 96% (active) | -53.9% | -2% | 99% (active) | 95.3% (active) | 0% | 96% (active) | 97.1% (active) |
| C=CC(=O)Nc1ccccc1CC(c1c[nH]c2ccccc12)c1c[nH]c2ccccc12 | 34% | 34% | 85% (active) | 26% | 26% | 73.7% (active) | 34% | 34% | 81.5% (active) | 12% | 12% | 84.3% (active) | 21% | 21% | 74.5% (active) | 27% | 27% | 76.9% (active) |
| CN(C)C(=O)c1ccccc1SC(=S)NCc1ccccc1 | 0% | 99% (active) | 98.1% (active) | -2% | 99% (active) | 91.3% (active) | 2% | 93% (active) | 95.8% (active) | -3% | 99% (active) | 95.3% (active) | -7% | 99% (active) | 88.2% (active) | -3% | 98% (active) | 96.6% (active) |
| CN(Cc1ccccc1)CC(O)c1cc(-c2ccc(Cl)cc2)nc2ccccc12 (configuration not stated) | -1% | 99% (active) | 98.8% (active) | 2% | 100% (active) | 98.5% (active) | 24% | 100% (active) | 99.2% (active) | 1% | 99% (active) | 98.4% (active) | 7% | 99% (active) | 98% (active) | 10% | 99% (active) | 98.3% (active) |
| CCNc1cc(SC)nc(N)n1 | 1% | -4% | 1.2% | -1% | 2% | 37.1% | -1% | -3% | -7.6% | -8% | 3% | -3.6% | -2% | -1% | -23.2% | 1% | -4% | -22.4% |
| CC(C)C1=C(O)C2=C(C(=O)C1=O)C1(C)CCCC(C)(C)C1C(O)C2OC=O (configuration not stated) | 91% (active) | 95% (active) | 92.2% (active) | 100% (active) | 100% (active) | 93.7% (active) | 99% (active) | 100% (active) | 93.5% (active) | 81% (active) | 99% (active) | 92% (active) | 100% (active) | 100% (active) | 92.5% (active) | 98% (active) | 99% (active) | 87.5% (active) |
| Nc1ccc([N+](=O)[O-])cc1Nc1c2ccccc2nc2ccccc12 | 5% | 15% | 82.3% (active) | 2% | 5% | 17.7% | 1% | 27% | 40% | -1% | 34% | -6.85% | -4% | 17% | -43.4% | 2% | 37% | 31.4% |
| CN(C)c1ccc(/C=C(/NC(=O)c2ccccc2)c2nc3ccc(Cl)cc3[nH]2)cc1 | 16% | 16% | 64.7% | 6% | 6% | 68.3% | -2% | -2% | 67.2% | 16% | 16% | 60.5% | -8% | -8% | 71.5% (active) | -25% | -25% | 73.8% (active) |
| CN(CN(C)N=Nc1ccc(Cl)cc1)CN(C)N=Nc1ccc(Cl)cc1 | -14% | 9% | -3.1% | 3% | -8% | -1.75% | -24% | 4% | 4.7% | -6% | -2% | 19.9% | 0% | 4% | -0.7% | -12% | 3% | 9.7% |
| COC(=O)c1ccc(NN)cc1 | 12% | 39% | 65.8% | 4% | 19% | 61% | 3% | 17% | 36.1% | 3% | 42% | 46.1% | 3% | 85% (active) | 86% (active) | 4% | 42% | 40.9% |
| CCCCCCCCN(CCCCCCCC)CC(O)c1cc2c(c3ccccc13)CCCC2 (configuration not stated) | 10% | 95% (active) | 99.2% (active) | 8% | 96% (active) | 99.4% (active) | 25% | 96% (active) | 99.3% (active) | 13% | 94% (active) | 99.2% (active) | 28% | 95% (active) | 98.8% (active) | 11% | 96% (active) | 98.8% (active) |
| CCOP(=O)(OCC)/C(C#N)=C/c1coc2cc(C)cc(C)c2c1=O | 19% | 99% (active) | 86.7% (active) | -7% | 100% (active) | 91.9% (active) | -10% | 99% (active) | 78% (active) | 0% | 99% (active) | 59% | -9% | 98% (active) | 87.2% (active) | 26% | 99% (active) | 82.2% (active) |
| CC[N+](C)(CC)CCC[n+]1c(-c2ccccc2)c2cc(N)ccc2c2ccc(N)cc21 | 60% | 90% (active) | 94.6% (active) | 1% | 27% | 44.2% | -2% | 33% | 68.9% | -3% | 19% | 24.9% | -7% | 9% | 18.9% | 4% | 49% | 82% (active) |
